Assay outcomes as filed in PubChem BioAssay.
Sampled rows, rich in hits. Any-hit rate of the full collection: about 3.4%.
TEAD-YAP inh = TEAD-YAP interaction inhibition. HEK-TIYL cells, TEAD-Gal4/YAP UAS-luciferase luminescence. inhibition, % at 9.12 µM. hit rate 1.4% among 640,000. AID 1259422; in the data active = inhibition above about 32%;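 also: 0% = median of test compound wells and 100% = reference inhibitor wells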
FBW7 act = human FBW7 E3 ligase activation, primary screen; Q969H0; AlphaScreen FBW7–phospho-cyclin E peptide binding, activator screen; normalized activity (activation), % at 26.1 µM; hit rate 0.13% among 650,000; in the data active = normalized activity above about 1.9%;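 also: purified mutant Fbw7 with reduced substrate affinity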
GPR151 activ = activators of human GPR151 | Q8TDV0 | PathHunter beta-arrestin GPR151 cells, luminescence | activation, % at 11.2 µM | hit rate 1% among 650,000; in the data active = activation above about 4.9%;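 also: 0% = median of compound wells and 100% = cells with positive control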
Target sequence (Q8TDV0 whole entry, looked up): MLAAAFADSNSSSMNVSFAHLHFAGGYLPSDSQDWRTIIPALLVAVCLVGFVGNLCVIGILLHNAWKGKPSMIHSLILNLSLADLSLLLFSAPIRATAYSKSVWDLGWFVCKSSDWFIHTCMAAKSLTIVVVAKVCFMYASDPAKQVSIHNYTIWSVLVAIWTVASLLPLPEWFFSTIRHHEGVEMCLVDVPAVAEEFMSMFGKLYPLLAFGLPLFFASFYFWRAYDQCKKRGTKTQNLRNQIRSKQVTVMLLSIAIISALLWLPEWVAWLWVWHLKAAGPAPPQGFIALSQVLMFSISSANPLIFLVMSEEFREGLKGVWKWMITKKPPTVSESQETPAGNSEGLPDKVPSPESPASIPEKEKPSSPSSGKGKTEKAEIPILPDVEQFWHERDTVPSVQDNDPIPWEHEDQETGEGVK
MITF inh = human MITF inhibition, primary screen; AlphaScreen MITF homodimerization, bead proximity signal; O75030; AID 1259374; inhibition, % at 2.6 µM; hit rate 0.91% among 650,000; in the data active = inhibition above about 50%;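 also: 0% = vehicle wells with protein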
Numbers without * were called inactive; . = no result shown.

SMILES	TEAD-YAP inh	FBW7 act	GPR151 activ	MITF inh
CCCSc1nnc2c(n1)OC(C)(CC)Nc1ccccc1-2 (configuration not stated)	-44	0	0	9
CNC(=O)c1ccccc1Nc1cc(NC(=O)CCc2ccccc2)ncc1C(F)(F)F	64*	0	-2	-3
CCN1/C(=C/c2ccc3ccccc3[n+]2CC)Sc2c1ccc1ccccc21	87*	0	1	43
O=C(Nc1ccc2nc(NC(=O)c3ccccc3Cl)sc2c1)c1ccccc1Cl	49*	0	0	12
CCCS(=O)(=O)N1CCN(CC2CC=CCC2)CC1 (configuration not stated)	10	0	0	32
COC(=O)c1cccc(-n2c(C)cc(/C=C(\C#N)C(=O)Nc3ccccc3)c2C)c1	39*	0	0	-6
Cc1cc(C(=O)CSc2nnc(N)s2)c(C)n1Cc1ccco1	37*	0	-1	7
COC(=O)c1c(NC(=O)COc2ccc(C)c(C)c2)sc(C(C)=O)c1C	-3	0	-1	-8
O=C(Nc1ccc(F)cc1)c1cccc(S(=O)(=O)N2CCCc3ccccc32)c1	40*	0	1	9
Oc1c(CN2CCCCC2)cc(COCc2ccccc2)c2cccnc12	74*	-1	0	98*
N#CCSc1ccc2nnc(-c3ccncc3)n2n1	40*	0	-1	3
COc1cc(Nc2nc(NC3CCN(Cc4ccccc4)CC3)ncc2C)cc(OC)c1OC	8	0	2	-4
CCN(CC)c1nc(NCCN(C(C)C)C(C)C)nc(Nc2ccc(C(F)(F)F)cc2)n1	3	0	-3	18
O=C(N/N=C/c1c2ccccc2cc2ccccc12)C(=O)NC1CC1	57*	1	1	-4
COc1ccc(-c2cnc(NCc3cnc(C)cn3)nc2)cc1	46*	1	-2	9
Cc1cccc(NC(=O)CSc2c[nH]c3ccccc23)c1	3	0	1	6
Nc1ncnc(N2CCCc3ccccc32)c1[N+](=O)[O-]	7	0	0	3
c1ccc(CCNc2ccc3ncc(-c4ccc(N5CCOCC5)cc4)n3n2)nc1	47*	0	-1	19
CCN(CC)S(=O)(=O)c1ccc(NC(=O)c2cc(Cl)ccc2OC)cc1	0	0	0	-20
COc1ccc(C2/C(=C(\O)c3ccc(Cl)cc3)C(=O)C(=O)N2c2nc3ccccc3s2)c(OC)c1 (configuration not stated)	41*	0	-1	-1
CCC(=O)Nc1sc2c(c1C(=O)Nc1ccccc1C)CCC(C)C2 (configuration not stated)	-2	0	0	-13
COc1cccc(NC(=O)c2cnc(N3CCN(c4ccccc4OC)CC3)c3ccccc23)c1	20	0	0	5
Cc1cc(NC(=O)CCCC(=O)c2ccccc2)n[nH]1	47*	0	3	9
CN(C)c1ccc(C2N=C(c3ccccc3)NO2)cc1 (configuration not stated)	35*	0	-4	8
O=C1NC(=Nc2ccc(O)cc2)S/C1=C\c1ccccc1F	43*	0	1	-13
SMILES	TEAD-YAP inh	FBW7 act	GPR151 activ	MITF inh
Oc1c(C(c2ccc(C(F)(F)F)cc2)N2CCOCC2)ccc2cccnc12 (configuration not stated)	82*	0	1	17
O=C1CCCN1CCn1cnc2c(NCCc3ccc(O)cc3)nc(N3CCN(c4ccccn4)CC3)nc21	36*	0	0	5
Cc1c(C(=O)Nc2cccc(F)c2)nnn1-c1ccccc1F	43*	0	-2	-1
O=C(O)c1ccc(S(=O)(=O)c2ccc(F)cc2)c([N+](=O)[O-])c1	-4	0	-1	10
COCCCNCCCCOc1ccc(Cl)cc1Br	-16	0	0	44
NC(=O)c1ccccc1Nc1cc(NC(=O)C2CCc3ccccc32)ncc1C(F)(F)F (configuration not stated)	75*	0	1	16
CCOc1ccc(NC(=O)C2=C(C)NC(=O)NC2c2ccc(C)cc2)cc1 (configuration not stated)	33*	0	-1	-17
CC(=O)Nc1ccc(/C=C(\C#N)c2nc3ccccc3[nH]2)cc1	-31	0	0	3
CCN(CC)C(=O)C1CCCN1S(=O)(=O)c1cccc2nsnc12 (configuration not stated)	-1	0	2	11
Oc1ccc(/C=N/Nc2ncc(C(F)(F)F)cc2Cl)c(O)c1O	7	-1	2	66*
CCOc1c(OC)cccc1C1CC(=O)NC2=C1C(=O)CCC2 (configuration not stated)	-4	0	0	-9
O=c1/c(=C/c2ccccc2Cl)sc2nc(-c3ccccc3)nn12	4	0	1	-4
COc1ccc(C2CC(c3ccccc3)=NN2C(=O)c2cc(OC)c(OC)c(OC)c2)cc1 (configuration not stated)	30	0	0	0
CCN1/C(=C/c2ccc3ccccc3[n+]2CC)C=Cc2ccccc21	88*	0	4	20
NNC(=O)/C(=C/c1ccc([N+](=O)[O-])cc1)NC(=O)c1ccco1	50*	0	0	-1
CCCNc1ncnc2c1cnn2-c1ccccc1	8	0	-3	13
COCCCNC(=O)c1cnn(-c2nccc(-c3ccc(OC)c(F)c3)n2)c1C1CC1	48*	0	-1	13
Cc1ncn(-c2ccc(Nc3nccc(NC4CCN(C(=O)OC(C)(C)C)C4)n3)cc2)n1 (configuration not stated)	46*	0	1	7
CCOC(=O)N1CCC(NC(=O)c2ccc(N3CC4CC(C3)c3cccc(=O)n3C4)c(NC(=O)c3ccc(C(C)(C)C)cc3)c2)CC1 (configuration not stated)	-13	0	0	1
Cc1cc(/C=C2/C(=N)N3C=CSC3=NC2=O)c(C)n1-c1ccccc1	88*	0	-2	5
O=C(O)c1ccccc1C(=O)Nc1nc(-c2ccc(Br)cc2)cs1	4	2.1*	1	0
COCCCNC(=O)CN1CCN(Cc2cccc(C)c2)C1=O	-34	-1	0	-8
COc1ccc(-c2c[n+]3c(n2-c2c(C)n(C)n(-c4ccccc4)c2=O)CCCCC3)cc1	4	0	0	-1
CCCCCCCCCCCCCCCCOC[C@H](CO)OC	.	.	2	0
CCOC(=O)CSc1nc2c(cc1C#N)CCCCC2	-50	0	0	8
SMILES	TEAD-YAP inh	FBW7 act	GPR151 activ	MITF inh
COc1ccc(Cl)cc1NS(=O)(=O)c1ccc2c(c1)NC(=O)CC(=O)N2	6	1	0	3
CC(C)CCCC(C)C1CCC2C3CC=C4CC(OC(=O)C5CCCC5)CCC4(C)C3CCC12C (configuration not stated)	10	0	-1	11
CC(C)(C)c1ccc(C(=O)N/N=C/c2ccc(O)cc2O)cc1	9	0	1	-51
O=c1c(C=Nc2ccc(F)cc2)c(C(F)(F)F)[nH]n1-c1ccccc1	9	0	-2	-18
CN(C)c1cccc(Nc2nc(NCc3ccccc3)c3ncn(-c4ccsc4)c3n2)c1	-1	1	0	12
O=[N+]([O-])c1ccc(CN2CCN(c3cccc(Cl)c3)CC2)o1	5	0	1	21
Cc1cc(F)ccc1S(=O)(=O)NCC(c1ccsc1)N1CCOCC1 (configuration not stated)	11	0	-2	9
COc1cc(NC(=O)C2CC(=O)c3ccccc3C2)ccc1-c1cn[nH]c1 (configuration not stated)	48*	0	1	-4
